Hits are enriched below; roughly 31% of the tested compounds scored in any of these assays.
PLAP act – activators of human placental alkaline phosphatase | P05187 | 1.2% of 96,000 active | activation fold at 20 µM | purified PLAP enzyme, luminescent substrate read-out; stronger effect = higher value; in the data active means activation fold above about 2
CYP2C19 inh – blocks human cytochrome P450 2C19 | P33261 | CYP2C19 Supersomes, luciferin-H EGE luminescence, 30 min | inhibition, % at 5 µM | 21% of 96,000 active;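 active means CYP2C19 inhibition above a set limit at 5 µM in the primary screen, cut at about 50% in these data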;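 further: plate controls were negative control wells for no effect and 2.5 mM tranylcypromine positive control for full effect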
CYP2C19 act – activators of human cytochrome P450 2C19 | P33261 | recombinant CYP2C19, luciferin-H EGE luminescence; stronger effect = higher value; 0 = fully inhibited enzyme, 1 = untreated enzyme | activation factor at 5 µM | 96,000 tested, under 10 active | AID 1025;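 active means activation factor of at least 2 at 5 µM in the primary screen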;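 further: 0 = wells with 2.5 mM tranylcypromine and 1 = vehicle-only wells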
CYP2C9 act – increases human cytochrome P450 2C9 activity | P11712 | recombinant CYP2C9, luciferin-H conversion, luminescence; stronger effect = higher value; factor 1 = untreated enzyme, 0 = blocked | activation factor at 5 µM | 1.4% of 96,000 active | AID 1024;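 active means activation factor of 2 or more for CYP2C9 at a 5 µM dose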;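 further: 0 = sulfaphenazole-blocked wells and 1 = vehicle-only wells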
Target sequence (P11712 whole entry, looked up): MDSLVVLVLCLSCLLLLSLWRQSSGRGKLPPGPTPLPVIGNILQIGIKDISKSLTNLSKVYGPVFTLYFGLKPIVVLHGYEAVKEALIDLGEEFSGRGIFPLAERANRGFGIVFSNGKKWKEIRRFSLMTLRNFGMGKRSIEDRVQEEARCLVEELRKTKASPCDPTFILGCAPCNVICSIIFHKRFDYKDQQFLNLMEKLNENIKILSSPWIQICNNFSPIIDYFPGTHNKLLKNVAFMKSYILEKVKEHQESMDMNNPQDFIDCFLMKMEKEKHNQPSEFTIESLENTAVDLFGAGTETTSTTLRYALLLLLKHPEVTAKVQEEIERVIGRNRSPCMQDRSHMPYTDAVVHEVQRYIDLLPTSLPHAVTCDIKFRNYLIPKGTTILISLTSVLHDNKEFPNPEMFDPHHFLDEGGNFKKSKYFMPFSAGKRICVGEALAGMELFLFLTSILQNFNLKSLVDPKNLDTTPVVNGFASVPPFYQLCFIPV
CYP2C9 inh – inhibitors of human CYP2C9; P11712; CYP2C9 Supersomes, luciferin-H conversion, luminescence; inhibition, % at 5 µM; 20% of 96,000 active; AID 777;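 active means blocking of liver enzyme CYP2C9 beyond about 50% at 5 µM, limit read from the data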
* = called active by the depositor.

SMILES | PLAP act | CYP2C19 inh | CYP2C19 act | CYP2C9 act | CYP2C9 inh
CCOCCCNC(=O)N[C@@H](C)C(=O)OC | 0.9 | -2 | 1 | 1 | -1
CCOc1ccc(N2CSC3=C(C#N)C(c4ccco4)CC(=O)N3C2)cc1 (stereo not given) | 1.4 | 7 | 0.9 | 0.7 | 33
COC(=O)CCCNC(=O)OCc1ccc([N+](=O)[O-])cc1 | 0.9 | 35 | 0.6 | 0.9 | 13
CC(=O)Nc1ccc(NS(=O)(=O)c2ccc(Cl)c(C(=O)O)c2)cc1 | 1 | 4 | 1 | 1.1 | -6
O=S(=O)(c1ccccc1Cl)N1CCCC1c1nc(-c2cccc(Cl)c2)no1 (stereo not given) | 1 | 26 | 0.7 | 0.5 | 48
CCN(CC)S(=O)(=O)c1cccc(-c2nnc(SCCCC(=O)c3ccccc3)o2)c1 | 1.3 | 76* | 0.2 | 0.4 | 64*
Cc1ccc(NS(=O)(=O)c2ccc(N3C(=O)CCC3=O)cc2)cc1 | 0.9 | 64* | 0.4 | 0.6 | 44
CCCCn1cnc2c([nH]c3ccccc32)c1=O | 0.8 | 32 | 0.7 | 1 | 0
O=[N+]([O-])c1cc(Cl)cc(C2=NCCN2)c1 | 0.9 | 10 | 0.9 | 1 | 4
O=C(O)C1C2C=CC(C2)C1C(=O)OCc1ccccc1 (stereo not given) | 0.8 | -9 | 1.1 | 1 | -1
COc1cc2c(cc1OC)C(C(=O)N1CCN(c3ccccn3)CC1)C(c1cccs1)N(C)C2=O (stereo not given) | 1.3 | 2 | 1 | 0.9 | 9
COc1cc(S(=O)(=O)NCc2ccc3c(c2)OCO3)ccc1Cl | 0.7 | 100* | 0 | 0.7 | 30
Cc1noc(NS(=O)(=O)c2ccc(NC(=O)CSc3nc4c(cc3C#N)CCCC4)cc2)c1C | 1.6 | -18 | 1.2 | 0.7 | 27
Nc1cccc(-n2nncc2-c2ccc(Cl)cc2)c1 | 0.9 | 77* | 0.2 | 0.8 | 16
O=C(Nc1ccc(F)cc1)N(CCCN1CCOCC1)Cc1cc2cc3c(cc2[nH]c1=O)OCCO3 | 1.7 | 36 | 0.6 | 0.9 | 15
Cc1ccc(CN2CCN(CC3CC4C=CC3C4)CC2)cc1 (stereo not given) | 1.4 | 14 | 0.9 | 1.1 | -5
CC1CCC(NC(=O)COc2ccccc2C(N)=O)CC1 (stereo not given) | 0.9 | 21 | 0.8 | 1.1 | -8
CCOC(=O)N1CCN(C(=O)CSc2nnc(-c3ccccc3OC)o2)CC1 | 1.6 | 26 | 0.7 | 2.2* | -124
O=c1c2c3c(sc2n(CCN2CCOCC2)c(=O)n1Cc1ccco1)CCCCC3 | 1.5 | 51* | 0.5 | 0.2 | 77*
N#Cc1ccccc1Sc1ccccc1C(=O)OCC(=O)N1CCN(C(=O)c2ccco2)CC1 | 1.5 | 25 | 0.7 | 0.2 | 77*
COc1cccc(NC(=O)CN2CCC(C)CC2)c1 | 1.4 | 90* | 0.1 | 0.5 | 54*
COc1nc(NCc2cccnc2)nc(OC)n1 | 1 | 17 | 0.8 | 0.9 | 5
Cc1cc(/C=C(\C#N)C(=O)NCc2cccs2)c(C)n1-c1ccccc1F | 1 | 0 | 1 | 1 | 2
Cc1ccc(Sc2c(C)nn(C(=O)c3cccc(S(=O)(=O)N4CCOCC4)c3)c2C)cc1 | 1.9 | 53* | 0.5 | 0.2 | 78*
COC(=O)CSc1cc(SCC(=O)OC)c(C#N)c(SCC(=O)OC)c1 | 1 | 38 | 0.6 | 0.5 | 52*
SMILES | PLAP act | CYP2C19 inh | CYP2C19 act | CYP2C9 act | CYP2C9 inh
Cc1c(N=Cc2cc3c(cc2Cl)OCO3)c(=O)n(-c2ccccc2)n1C | 0.8 | -2 | 1 | 1 | -1
O=C(Cn1nnc(-c2ccccc2NC(=O)c2ccco2)n1)NC1CCCCC1 | 1.7 | 26 | 0.7 | 0.4 | 64*
O=C(c1ccc(Br)o1)N1CCN(c2ccc(F)cc2)CC1 | 0.7 | 95* | 0.1 | 0.8 | 24
CCN(Cc1cc2ccc(C)cc2[nH]c1=O)C(=O)c1ccncc1 | 1.3 | 68* | 0.3 | 0.6 | 41
Fc1ccc(COc2ccc(/C=N/n3cnnc3)cc2)cc1 | 1.1 | 92* | 0.1 | 0.1 | 92*
CCOC(=O)N1CCN(CC(=O)Nc2ccc(Oc3ccccc3)cc2)CC1 | 1.7 | 17 | 0.8 | 0.8 | 21
COc1ccc(-c2c[n+]3c4n2CCCCC4=C(c2ccccc2)C3)cc1 | 1.3 | -11 | 1.1 | 1 | -1
CC(C)CSc1nc(N2CCOCC2)c2c(c1C#N)CC(C)(C)SC2 | 1.2 | 26 | 0.7 | 0.1 | 87*
O=C(CSc1nc2ccccc2c(=O)n1NC(=O)c1ccccc1)c1ccccc1 | 1.1 | 33 | 0.7 | 0.1 | 86*
Cc1nn(Cc2c(Cl)cccc2Cl)c(Cl)c1/C=C/C(=O)OCC(=O)NCC(F)(F)F | 1.2 | -24 | 1.2 | 1 | 4
Cc1sc(NC(=O)c2ccco2)c(C(c2cccnc2)N2CCC(C)CC2)c1C (stereo not given) | 1.7 | 88* | 0.1 | 0.2 | 76*
O=C(COc1ccc(Cl)cc1)Nc1ccccc1C(=O)NCc1ccco1 | 1.3 | 9 | 0.9 | 0.8 | 21
O=C(CN1CCCCC1)Nc1ccc(S(=O)(=O)N2CCCCCC2)cc1 | 1.3 | -2 | 1 | 0.9 | 13
CCCS(=O)(=O)N1CCC(C(=O)NCc2ccccc2Cl)CC1 | 0.9 | -2 | 1 | 1.6 | -60
O=C(CCCCn1c(=O)c2ccccc2n(Cc2ccc(Cl)cc2)c1=O)NCc1ccco1 | 0.8 | 18 | 0.8 | 0.7 | 30
CC(=O)c1ccc2c3c(ccc(O)c13)CC2 | 1.2 | 32 | 0.7 | 2.4* | -142
Cc1ccc(C(C)C)c(OCCCN2C(=O)NC(C)(C)C2=O)c1 | 1.2 | 90* | 0.1 | 0.5 | 54*
C/C(=C\C(=O)c1ccccc1)NNc1nc2ccccc2s1 | 1.4 | 61* | 0.4 | 0.6 | 42
O=C(CN1C(=O)c2ccccc2C1=O)c1ccccc1 | 1 | 26 | 0.7 | 0.5 | 51*
COCCCNC(=O)c1c(N)n(/N=C/c2ccccn2)c2nc3ccccc3nc12 | 1.2 | 47 | 0.5 | 0.5 | 52*
Cc1cc(NC(=O)COc2ccc3oc4ccccc4c3c2)no1 | 0.6 | 8 | 0.9 | 0.8 | 18
Cc1c(NC(=O)Cn2ccc([N+](=O)[O-])n2)c(=O)n(-c2ccccc2)n1C | 0.9 | 3 | 1 | 1.6 | -55
CCOC(=O)C1=C(C)N=C2SCCC(=O)N2[C@@H]1/C=C/c1ccccc1 | 1.1 | 33 | 0.7 | 0.5 | 50
COc1ccc(N2CCN(c3nc4ccccc4nc3NS(=O)(=O)c3ccccc3)CC2)cc1 | 1.6 | 53* | 0.5 | 0 | 98*
CCNS(=O)(=O)c1ccc(NS(C)(=O)=O)cc1 | 1.1 | -10 | 1.1 | 1 | -3
O=C1CCCN1CCCNc1ccc(S(=O)(=O)N2CCCCC2)cn1 | 1.1 | -16 | 1.2 | 1.2 | -23
Clc1ccc(CSc2nnc(-c3ccncc3)o2)cc1 | 1 | 92* | 0.1 | 0.2 | 82*
COc1cc(C(=O)Nc2ccc3c(c2)OCO3)ccc1-n1cnnn1 | 0.8 | -1 | 1 | 0.9 | 6
CCc1cccc(C)c1NC(=O)CSc1nc2ccc(N3C(=O)c4ccccc4C3=O)cc2s1 | 1.1 | 35 | 0.7 | 0.5 | 51*

Screening data deposited in PubChem by Sanford-Burnham Center for Chemical Genomics.
